About 79,000 compounds went through this panel and 15% of them were active in at least one assay; those are over-represented in the sample as a whole. A number with no mark means an inactive call. Active and inactive are the calls of the source. Cut-off read from the data, not from the text of the source: active = growth inhibition above about 70%; inactive = the rest.
Key:
[1] = NCI Yeast Anticancer Drug Screen. Data for the rad50 strain (AID 155);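 note: 0% = growth of vehicle-only cultures of the same strain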; conditions: S. cerevisiae rad50 strain growth inhibition; at 50.0 µM; stronger effect = higher value
How it was run: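 Vehicle-treated cultures provide the reference for the growth inhibition reported for compound-exposed, repair-deficient yeast.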

[2] = NCI Yeast Anticancer Drug Screen. Data for the mec2-1 strain (AID 157); conditions: S. cerevisiae mec2-1 strain, at 50.0 µM, stronger effect = higher value
How it was run: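 Growth inhibition is read against vehicle-treated controls after compound exposure of the mec2-1 yeast strain, which is defective in DNA damage repair or cell cycle control.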

[3] = NCI Yeast Anticancer Drug Screen. Data for the sgs1 mgt1 strain (AID 161);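 note: 0% = growth of cultures given vehicle only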; conditions: S. cerevisiae sgs1 mgt1 strain, at 50.0 µM, stronger effect = higher value
How it was run: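 This yeast growth screen uses a strain with defined DNA-repair lesions; compound-treated growth is compared with vehicle-treated growth.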

[4] = NCI Yeast Anticancer Drug Screen. Data for the cln2 rad14 strain (AID 165);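 note: 0% = growth equal to vehicle treated cultures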; conditions: S. cerevisiae cln2 rad14 strain, at 50.0 µM, stronger effect = higher value
How it was run: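 Growth inhibition, relative to vehicle-treated controls, is the read-out. The test organism is a yeast strain with defined genetic alterations, cln2 rad14.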

[5] = NCI Yeast Anticancer Drug Screen. Data for the bub3 strain (AID 167); conditions: S. cerevisiae bub3 mutant strain, at 50.0 µM, stronger effect = higher value
How it was run: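 Mutant yeast screening strain plus compound; vehicle-treated cultures serve as the 0% inhibition reference.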

[6] = NCI Yeast Anticancer Drug Screen. Data for the mlh1 rad18 strain (AID 175); conditions: S. cerevisiae mlh1 rad18 strain growth inhibition; at 50.0 µM; stronger effect = higher value
How it was run: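 Cells of a genetically altered yeast strain, deficient in DNA damage repair, were treated with compound. Their growth was then compared with that of vehicle-treated cultures to give inhibition.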

Compound	growth inhibition [1]	growth inhibition [2]	growth inhibition [3]	growth inhibition [4]	growth inhibition [5]	growth inhibition [6]
Cc1nc(=O)n2c(c1C(=O)Nc1ccc(Cl)cc1)NCC2	3.75%	-3.35%	0.1%	-37.9%	2.35%	14.8%
CN(C(=O)c1ccc(C(=N)N)cc1)c1ccccc1	-8.3%	-7.3%	-5.1%	-12.8%	-0.05%	-8.95%
CCOC1(OCC)CS(=O)(=O)C1c1ccccc1 (centres undefined)	-1.2%	-10.2%	1.95%	-26.2%	12.6%	-18.6%
CSc1nc(NC2OC(CO)C(O)C(O)C2O)c(Br)c(=O)n1C (centres undefined)	0.4%	-1.7%	-6.3%	-8.75%	-2.75%	20.1%
COc1cc(C2C3=C(COC3=O)OC(C)(C)Oc3cc4c(cc32)OCO4)cc(OC)c1O (centres undefined)	55.7%	-3.6%	-7.3%	-28.7%	-27.1%	0%
CS(=O)(=O)CCCCCCCCCCC(=O)O	-5.4%	13.6%	3.4%	3.95%	10.4%	15.4%
COC1=CC(=C(\C#N)c2ccccc2)/C=CC/1=N/O	40.2%	39%	46.6%	-2%	64.5%	46.8%
COc1ccc(-c2oc3ccc(C)cc3c(=O)c2O)cc1	6.9%	-8%	-14.8%	14.8%	-5.7%	-26.8%
Cc1ncc([N+](=O)[O-])n1CCNC(=O)CCCCn1ccnc1[N+](=O)[O-]	5%	-3.75%	-8.6%	15.1%	7.15%	-45%
O=C(Cl)c1cc(C(=O)Cl)cc(C(=O)Cl)c1	-28.6%	-51.2%	-24.2%	7.15%	-28.4%	-28.6%
COC1CC(NC(=O)C(F)(F)F)C(O)C(CNC(=O)C(F)(F)F)O1 (centres undefined)	-32.5%	17.2%	-3.55%	-14%	16.1%	19.4%
CCC(NC(C)c1ccccc1)C(O)c1ccc(OCc2ccccc2)c(OCc2ccccc2)c1 (centres undefined)	88.6% (active)	91.5% (active)	92.3% (active)	91.3% (active)	91.5% (active)	87.7% (active)
CC(C)CCOc1ccc(C(N)=S)c2ccccc12	80% (active)	96.8% (active)	96.4% (active)	68.5%	84% (active)	95.2% (active)
COC(=O)C1(CC(=O)C2CC2)NC(=S)NC(=O)C1C#N (centres undefined)	13.2%	-10.2%	-12.3%	-8.6%	-21.4%	5.2%
CC(C)=CCC[C@@H](C)C1[C@@H](OC2OC(CO)C(O)C(O)C2O)CC2(C)[C@@H]3CC(=O)C4C(C)(C)[C@@H](OC5OC(CO)C(O)C(O)C5O)CC[C@@]45C[C@@]35CC[C@]12C (some centres undefined)	-17.4%	-40%	-27.1%	-3.15%	-20.8%	-25.4%
S=C(Nc1ccc2ccccc2c1)Nc1ccc2ccccc2c1	22%	10.9%	14.4%	-30.6%	5.4%	-2%
CC(=O)C(c1ccccc1)N(CCO)Cc1ccccc1 (centres undefined)	8.15%	-6%	-5.9%	28.6%	7.45%	1.8%
CC(=O)C(C)C(C)=O	-2.95%	0.7%	1.4%	-21.6%	22.6%	-0.85%
CN1CCN(c2c3c(nc4ccccc24)CCCC3)CC1	-6.45%	2%	-2.4%	-40.2%	-10.3%	-22%
CC(=O)Nc1ccc(-c2nnc(SCC(=O)Nc3ccc(C)cc3)o2)cc1	-15%	-5.5%	-5.8%	8.4%	-13.7%	-38.3%

Compound	growth inhibition [1]	growth inhibition [2]	growth inhibition [3]	growth inhibition [4]	growth inhibition [5]	growth inhibition [6]
COc1ccc(CN)cc1	-0.7%	-9.6%	-15.2%	2.75%	6.85%	-2.6%
O=Cc1c[nH]c2ccccc2c1=O	17.1%	0.9%	1.05%	3.55%	30.4%	10.9%
NC(N)=NC(=O)c1ccccc1	-26.4%	-12.2%	-9.55%	-23.1%	-0.55%	12.9%
Cc1cc(=O)oc2cc(NC(=O)C(CCCN=C(N)N)NC(=O)OCc3ccccc3)ccc12 (centres undefined)	26.5%	-17.4%	23.1%	-2.95%	-4.1%	7.1%
CCCCn1c(=S)sc2ccccc21	15.2%	4.45%	20.8%	-50.5%	21.7%	22.4%
O=C(NCCCCCCCCNC(=O)c1cccc2ccccc12)c1cccc2ccccc12	14.2%	25%	2.8%	-9.25%	-10.4%	16.8%
S=C(S)NCNC(=S)S.[Zn+2]	1.65%	12.2%	26.1%	-64.2%	28.2%	29.4%
Cc1cccc(C(N)=S)n1	14.9%	7.5%	11.1%	23.9%	18.8%	22.5%
NCCOc1ccccn1	-1.7%	-10.8%	-0.6%	-10.7%	1%	-1.9%
ClC(Cl)(Cl)C(=NNc1ccccc1)C(Cl)(Cl)Cl	-0.1%	16.4%	30.4%	50.5%	30.6%	69.5%
CC(=O)N1CCc2ccccc2C1C1NCCc2ccccc21 (centres undefined)	14.4%	8.95%	13.1%	-0.15%	1.05%	5.9%
C/C(CC(=O)Nc1ccccc1[N+](=O)[O-])=N\NC(N)=O	14.1%	-15.8%	-18.1%	27.4%	-23.1%	-2.9%
O=C(O)c1nnn(Cc2ccccc2)c1C(=O)O	7.75%	-6%	-17.6%	2.35%	15.8%	20%
O=C(O)c1c[n+]([O-])ccc1Cl	12.8%	-0.9%	-8%	-42%	-8.2%	27.1%
CC(=O)N(C)c1ccccc1O	6.6%	-10.1%	-14.6%	-33.2%	10.2%	-19.9%
Cc1cc2c(c(N)c1C)C(=O)c1ccccc1C2=O	18.4%	11.4%	31.7%	10.9%	26.2%	6.7%
CC1(C)OC(C(CCl)OS(C)(=O)=O)C(C(CCl)OS(C)(=O)=O)O1 (centres undefined)	4.2%	-6.1%	-5.7%	24.9%	-3.5%	6.95%
CCOC(=O)/C(=C(/N)C1OC(COC(c2ccccc2)(c2ccccc2)c2ccccc2)C2OC(C)(C)OC12)C1CC(=O)N(C)C1=O (centres undefined)	-4.35%	16.1%	12.7%	-27.8%	-7.35%	41.5%
CCOC(=O)c1ccc(NC(=O)Nc2cccc(Cl)c2)cc1	-4.2%	34.5%	50%	-17.9%	25.4%	23.9%
